Test results published in publication PMC11574364.

Target: T1, LARP7(1) (Homo sapiens, UniProt Q4G0J3)
T1 sequence: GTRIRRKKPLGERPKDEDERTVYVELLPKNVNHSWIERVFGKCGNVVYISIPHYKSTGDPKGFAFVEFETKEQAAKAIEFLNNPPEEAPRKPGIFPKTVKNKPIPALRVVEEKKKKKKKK
Assay: protein domain microarray probed with biotinylated miRNA; Domain array: 20 mM Tris-HCl pH 7.4, 200 mM KCl, 0.2 mM EDTA, 0.05% NP40, 2 ug/ul heparin, overnight 4 C. ORF array: PBS pH 7.0 with RNase inhibitor, 100 ng RNA; high values mean tight binding
Conditions: ssRNA

Compared with CAGUGCAAUGAUGAAAGGGCAU, AGAGGUAGUAGGUUGCAUAGUU is higher in binding signal: 104 ± 10.5 fluorescence intensity for the first, 137 ± 1.39 fluorescence intensity for the second.

First: UGAGGUAGUAGGUUGUGUGGUU
Second: UGAGGUAGUAGGUUGUAUGGUU
The binding signal of the first is higher: 234 ± 9.55 fluorescence intensity for the first, 153.2 ± 0.424 fluorescence intensity for the second.

UGAGGUAGUAGGUUGUAUAGUU gave a binding signal of 35.35 ± 0.0495 fluorescence intensity.

Target: CELF5(1-2) (Homo sapiens, UniProt Q8N6W0)
Assay: as above
Conditions: ssRNA

Sequence of CELF5(1-2) (Q8N6W0 20-233): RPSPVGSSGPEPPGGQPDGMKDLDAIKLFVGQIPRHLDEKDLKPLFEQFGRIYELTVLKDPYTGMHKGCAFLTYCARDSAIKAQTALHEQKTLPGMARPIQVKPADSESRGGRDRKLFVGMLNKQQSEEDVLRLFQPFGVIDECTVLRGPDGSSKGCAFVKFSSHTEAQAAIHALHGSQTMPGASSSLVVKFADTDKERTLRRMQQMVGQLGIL

CAGUGCAAUGAUGAAAGGGCAU and AGAGGUAGUAGGUUGCAUAGUU are within error of each other in binding signal: 52.7 ± 5.17 fluorescence intensity for the first, 56.1 ± 4.7 fluorescence intensity for the second.

Going from UGAGGUAGUAGGUUGUGUGGUU to UGAGGUAGUAGGUUGUAUGGUU, the binding signal falls from 107 ± 9.34 fluorescence intensity to 48 ± 2.14 fluorescence intensity.

UGAGGUAGUAGGUUGUAUAGUU was tested, and the binding signal was 24.4 ± 2.19 fluorescence intensity.

Target: EIF4H (Homo sapiens, UniProt Q15056)
Assay: as above
Conditions: ssRNA

Compared with CAGUGCAAUGAUGAAAGGGCAU, AGAGGUAGUAGGUUGCAUAGUU is higher in binding signal: 71.2 ± 5.92 fluorescence intensity for the first, 115 ± 9.98 fluorescence intensity for the second.

Going from UGAGGUAGUAGGUUGUGUGGUU to UGAGGUAGUAGGUUGUAUGGUU, the binding signal falls from 208 ± 18.3 fluorescence intensity to 93.9 ± 8.49 fluorescence intensity.

Sequence UGAGGUAGUAGGUUGUAUAGUU has a binding signal of 31.8 ± 3.73 fluorescence intensity.

Target: PABPC1L2A (Homo sapiens, UniProt Q5JQF8)
Assay: as above
Conditions: ssRNA

Sequence of PABPC1L2A (Q5JQF8 whole entry): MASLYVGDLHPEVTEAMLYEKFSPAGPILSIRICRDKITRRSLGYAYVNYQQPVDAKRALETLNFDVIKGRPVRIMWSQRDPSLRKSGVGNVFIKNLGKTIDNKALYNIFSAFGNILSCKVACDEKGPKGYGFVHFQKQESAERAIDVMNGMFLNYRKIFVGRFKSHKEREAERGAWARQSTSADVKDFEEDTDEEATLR

Compared with CAGUGCAAUGAUGAAAGGGCAU, AGAGGUAGUAGGUUGCAUAGUU is higher in binding signal: 88.7 ± 6.19 fluorescence intensity for the first, 179 ± 20.3 fluorescence intensity for the second.

Compared with UGAGGUAGUAGGUUGUGUGGUU, UGAGGUAGUAGGUUGUAUGGUU is lower in binding signal: 312 ± 42.4 fluorescence intensity for the first, 240 ± 13.7 fluorescence intensity for the second.

With UGAGGUAGUAGGUUGUAUAGUU the binding signal was 46.3 ± 9.23 fluorescence intensity.
